Screens from PubChem.
Only some compounds are listed: those with a hit (about 2.2% of all), similar ones and a draw of the others.
BaF3 tox: counter-screen for JAK2V617F inhibitors: parental Ba/F3 viability inhibitors; 1.1% of 220,000 active; AID 1486; inhibition, % at 5.6 µM; CellTiter-Glo ATP luminescence;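 active = inhibition above a per-campaign cutoff, the mean inhibition of all tested compounds plus 3 SD, cut at about 27% in these data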
Ba/F3 V617F tox: lowers viability of Ba/F3 cells expressing EpoR and JAK2V617F; ATP luminescence; inhibition, % at 5.6 µM; 1.1% of 220,000 active; AID 1446;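 active = inhibition above the campaign mean plus 3 SD over all tested compounds, cut at about 24% in these data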;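 also: cytokine-independent growth of Ba/F3 cells driven by EpoR plus mutant JAK2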
APP 5UTR inh: APP translation inhibition | AID 1285 | 0.82% of 190,000 active | SH-SY5Y APP 5'UTR-luciferase reporter, luminescence | inhibition, % at 2 µM;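 active = inhibition above a set limit, derived from the sample mean plus 3 SD, cut at about 45% in these data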
KLF5 inhibitor: inhibitors of KLF5 expression. 0.23% of 290,000 active. inhibition, % at 5 µM. DLD-1 KLF5 promoter-luciferase reporter, luminescence;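 active = inhibition above a per-plate limit of that plate's mean compound inhibition plus 3 SD, cut at about 60% in these data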;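 also: higher means less KLF5 promoter-driven luciferase light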
aSyn 5UTR inh: MLPCN primary screen, SNCA 5' untranslated region. AID 1813. alpha-synuclein 5'UTR reporter, inhibitor activity. inhibition, % (tested at 7.5 µM). 0.82% of 300,000 active; in the data active = inhibition above about 60%;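 also: H4 neuroglioblastoma cells stably carrying SNCA 5'UTR luciferase fusion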
IEC-6 tox-1: kills IEC-6 intestinal cells in KLF5 counter-screen; IEC-6 cytotoxicity, luminescence viability; inhibition, % at 5 µM; 0.78% of 290,000 active; AID 1825
BaF3 parental 2: parental Ba/F3 viability inhibition for JAK2V617F counter-screen | CellTiter-Glo luminescence; cells kept alive by added IL-3 | inhibition, % at 5.6 µM | 31% of 580 active | shares compounds with Ba/F3 V617F tox;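 active = cell growth inhibition above the hit limit set in the earlier mutant JAK2 cell screen, cut at about 27% in these data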
JAK2V617F confrm: Ba/F3 EpoR-JAK2V617F viability loss, confirmation. shares compounds with Ba/F3 V617F tox. CellTiter-Glo luminescence. inhibition, % at 5.6 µM. 66% of 580 active;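 active = mean inhibition above the hit cutoff derived in the earlier primary screen, cut at about 25% in these data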;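 also: higher means lower luminescence from reduced cell ATP and viability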
KLF5 confirm: KLF5 inhibition, confirmation assay; inhibition, % at 4 µM; 79% of 610 active; shares compounds with KLF5 inhibitor; AID 1834; DLD-1 KLF5 promoter firefly luciferase reporter, luminescence;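 active = inhibition above a set limit taken from the earlier primary screen, cut at about 63% in these data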
IEC-6 tox-2: rat IEC-6 cytotoxicity, KLF5 inhibitor counter-screen; shares compounds with KLF5 inhibitor; IEC-6 rat intestinal cells, viability luminescence; inhibition, % at 4 µM; 56% of 610 active; AID 1905; in the data active = inhibition above about 23%;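 also: cells exposed to compounds for 48 hours before viability read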
IEC-6 tox confirm: IEC-6 cytotoxicity, confirmation assay; shares compounds with IEC-6 tox-1; IEC-6 rat intestinal epithelial viability, luminescence; inhibition, % at 5 µM; 63% of 1,900 active; AID 1907
Of the large screens only hits and unclear results are named; the others gave an inactive call (follow-up assays come after a bar, where shown). Rule as the data show it, unless noted: active = inhibition above about 22%; inactive = the rest.

COc1ccc(-c2cnc3c(c2)CCC3(C#N)C#N)cc1	Ba/F3 V617F tox 38, APP 5UTR inh 62, IEC-6 tox-1 70 | BaF3 parental 2 inactive | JAK2V617F confrm 78 | IEC-6 tox confirm inactive
Cc1ccc(OCCN2C(=O)C(=O)c3cc(C)ccc32)cc1	Ba/F3 V617F tox 25, APP 5UTR inh 84, IEC-6 tox-1 91 | BaF3 parental 2 57 | JAK2V617F confrm 99 | IEC-6 tox confirm 46
Cc1ccc(Nc2nc(-c3c(C)nc4ccccn34)cs2)cc1	BaF3 tox 92, Ba/F3 V617F tox 94, APP 5UTR inh 96, KLF5 inhibitor 87, IEC-6 tox-1 94 | KLF5 confirm 87 | IEC-6 tox-2 79 | IEC-6 tox confirm 79
Cc1cccc(NC(=O)c2cc(-c3cccnc3)nc3c(C)cccc23)n1	none (no result: BaF3 tox, Ba/F3 V617F tox, APP 5UTR inh)
COc1ccc2c(c1)C(C)=CC(C)(C)N2S(=O)(=O)c1ccc(NC(C)=O)cc1	KLF5 inhibitor 81, aSyn 5UTR inh 71, IEC-6 tox-1 90 (no result: BaF3 tox, Ba/F3 V617F tox, APP 5UTR inh) | KLF5 confirm 88 | IEC-6 tox-2 59 | IEC-6 tox confirm 57
Cc1cccc(C(C)C)c1NC(=O)COC(=O)CCN1C(=O)C2CC=CCC2C1=O (centres undefined)	none (no result: BaF3 tox, Ba/F3 V617F tox, APP 5UTR inh)
CCOCCCNC(=O)/C(C#N)=C/c1cc(Br)c(O)c(Br)c1	Ba/F3 V617F tox 64, IEC-6 tox-1 24 (no result: APP 5UTR inh) | BaF3 parental 2 inactive | JAK2V617F confrm 55 | IEC-6 tox confirm inactive
CCCS(=O)(=O)c1nnnn1-c1cccc(OC)c1	Ba/F3 V617F tox 39, APP 5UTR inh 62, IEC-6 tox-1 33 | BaF3 parental 2 76 | JAK2V617F confrm 99 | IEC-6 tox confirm 48
COc1ccccc1CNC(=O)C1CCN(S(=O)(=O)c2ccc(-n3cnnn3)cc2)CC1	none (no result: BaF3 tox, Ba/F3 V617F tox, APP 5UTR inh)
COc1ccc(CS(=O)(=O)/C(Cl)=C(/Cl)C(=O)Nc2ccc(OC)nc2)cc1	Ba/F3 V617F tox 32, APP 5UTR inh 84, IEC-6 tox-1 88 | BaF3 parental 2 99 | JAK2V617F confrm 99 | IEC-6 tox confirm 29
O=C(Nc1ccccc1)C1=C(c2ccccc2)S(=O)(=O)CCS1(=O)=O	Ba/F3 V617F tox 85, APP 5UTR inh 87, IEC-6 tox-1 28 | BaF3 parental 2 66 | JAK2V617F confrm 100 | IEC-6 tox confirm 24
Nc1ccccc1NC1=CC(=O)CC(c2ccccc2)C1 (centres undefined)	Ba/F3 V617F tox 23, IEC-6 tox-1 31 | BaF3 parental 2 inactive | JAK2V617F confrm inactive | IEC-6 tox confirm inactive
O=C(COc1ccc2c3c(c(=O)oc2c1)CCCC3)N1CCN(c2ccccc2)CC1	none (no result: BaF3 tox, Ba/F3 V617F tox, APP 5UTR inh)
Cc1ccc(C(=O)N/N=C/c2ccc(-c3cccc(C(F)(F)F)c3)o2)cn1	Ba/F3 V617F tox 39, aSyn 5UTR inh 65, IEC-6 tox-1 28 (no result: APP 5UTR inh) | BaF3 parental 2 58 | JAK2V617F confrm 91 | IEC-6 tox confirm 37
O=C1C=C(Nc2ccc(O)cc2)C(=O)c2ccccc21	Ba/F3 V617F tox 49, aSyn 5UTR inh 67, IEC-6 tox-1 25 (no result: APP 5UTR inh) | BaF3 parental 2 inactive | JAK2V617F confrm 76 | IEC-6 tox confirm inactive
COc1ccc(Cl)cc1NS(=O)(=O)c1cccc(C(=O)NCC(c2ccco2)N(C)C)c1 (centres undefined)	none (no result: BaF3 tox, Ba/F3 V617F tox, APP 5UTR inh)
CCCN1C(=O)/C(=C/c2ccc(C)s2)SC1=Nc1ccc(OC)cc1	none
Cc1cc(C)c(S(=O)(=O)Nc2ccc3c4c(cccc24)CC3)c(C)c1	BaF3 tox 79, Ba/F3 V617F tox 77, APP 5UTR inh 95, KLF5 inhibitor 70, aSyn 5UTR inh 106, IEC-6 tox-1 89 | KLF5 confirm 84 | IEC-6 tox-2 57 | IEC-6 tox confirm 56
CCOc1ccccc1C(=O)Nc1ccsc1C(=O)OC	Ba/F3 V617F tox 54, APP 5UTR inh 85, aSyn 5UTR inh 65, IEC-6 tox-1 32 | BaF3 parental 2 58 | JAK2V617F confrm 94 | IEC-6 tox confirm 53
CN(C)CCCN(C(=O)CCc1ccccc1)c1nc2ccc(F)cc2s1	none
Cc1ccc(N(C(=O)CCl)C(C(=O)NC2CCCCC2)c2cccnc2)cc1C (centres undefined)	Ba/F3 V617F tox 86, IEC-6 tox-1 80 | BaF3 parental 2 77 | JAK2V617F confrm 100 | IEC-6 tox confirm 63
O=C(O)c1cn(-c2ccccc2)nc1C(=O)O	none
CN(CC(O)COc1ccc(OCC(O)CN(C)C2CCCCC2)cc1)C1CCCCC1 (centres undefined)	none
COc1ccccc1CN1CC(C(=O)NCCn2ccc(C)n2)CCC1=O (centres undefined)	none (no result: BaF3 tox, Ba/F3 V617F tox, APP 5UTR inh)
CCCNC(=O)c1nnsc1S(=O)(=O)c1ccc(Cl)cc1	Ba/F3 V617F tox 94, APP 5UTR inh 95, IEC-6 tox-1 26 (no result: aSyn 5UTR inh) | BaF3 parental 2 96 | JAK2V617F confrm 98 | IEC-6 tox confirm 22
CCCNC(=O)NS(=O)(=O)c1ccc(Cl)cc1	none
Cc1ccc(C)c2c(N)c3c(nc12)CCCCC3 (tested in a mixture with another compound)	none
Oc1ccc(/C=N/Nc2ncc(Br)cn2)c(O)c1	none
Cc1ccc(C(=O)Nc2ccc(C(=O)N3CCCCC3)cc2)o1	none (no result: BaF3 tox, Ba/F3 V617F tox, APP 5UTR inh)
CCC(=O)N1CCc2cc(S(=O)(=O)NCCCN3CCN(Cc4ccccc4)CC3)ccc21	none
COc1ccccc1C1=NOC(COc2ccc3c(C)cc(=O)oc3c2)C1 (centres undefined)	BaF3 tox 78, Ba/F3 V617F tox 75, KLF5 inhibitor 71, IEC-6 tox-1 83 (no result: APP 5UTR inh) | KLF5 confirm 81 | IEC-6 tox-2 61 | IEC-6 tox confirm 57
COc1ccccc1N(C(=O)CCl)c1cn(C(C)=O)c2ccccc12	Ba/F3 V617F tox 75, IEC-6 tox-1 57 (no result: APP 5UTR inh) | BaF3 parental 2 inactive | JAK2V617F confrm 87 | IEC-6 tox confirm 23
COCCn1c(C)cc(/C=C(\C#N)C(=O)OC(C)C(=O)Nc2ccc(NC(C)=O)cc2)c1C (centres undefined)	none (no result: BaF3 tox, Ba/F3 V617F tox, APP 5UTR inh, KLF5 inhibitor, IEC-6 tox-1)
Cc1ccc(C(=O)N/C(=C\c2cccc([N+](=O)[O-])c2)C(=O)NC(Cc2ccccc2)C(=O)O)cc1 (centres undefined)	none (no result: BaF3 tox, Ba/F3 V617F tox, APP 5UTR inh)
Nc1nnnn1/N=C/C(Br)=C/c1ccccc1	Ba/F3 V617F tox 74, APP 5UTR inh 91, IEC-6 tox-1 101 | BaF3 parental 2 105 | JAK2V617F confrm 100 | IEC-6 tox confirm 54
O=C(Nc1ccccn1)c1cc2ccccc2o1	none
CC(C)C(=O)Nc1ccc(C(=O)NCc2cccnc2)cc1	Ba/F3 V617F tox 60, IEC-6 tox-1 62 | BaF3 parental 2 35 | JAK2V617F confrm 99 | IEC-6 tox confirm 23
O=C1CC(c2ccc(O)cc2)Oc2cc(O)cc(O)c21 (centres undefined)	none
COc1ccc(OC)c(C2(O)CSC(=Nc3cccnc3)N2Cc2ccco2)c1 (centres undefined)	none
CCCCn1c(N)c(N(CC(C)C)C(=O)C(C)SCc2nc3sc(C)c(C)c3c(=O)[nH]2)c(=O)[nH]c1=O (centres undefined)	none (no result: BaF3 tox, Ba/F3 V617F tox, APP 5UTR inh, KLF5 inhibitor, IEC-6 tox-1)
